Data as given in ChEMBL document CHEMBL1961873, “Compounds: GSK PKIS; Assays: Nanosyn kinase panel” (2012).

Tests used:
[1] = molecular target: Dual specificity protein kinase CLK3 (Homo sapiens) (UniProt P49761); conditions: at 1 µM;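 note: each value is the mean inhibition of CLK3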
[2] = molecular target: Dual specificity tyrosine-phosphorylation-regulated kinase 1A (Homo sapiens) (UniProt Q13627); conditions: at 0.1 µM
[3] = molecular target: Dual specificity tyrosine-phosphorylation-regulated kinase 1A (Homo sapiens) (UniProt Q13627); conditions: at 1 µM
[4] = molecular target: Dual specificity tyrosine-phosphorylation-regulated kinase 1B (Homo sapiens) (UniProt Q9Y463); conditions: at 0.1 µM
Dual specificity tyrosine-phosphorylation-regulated kinase 1B (Homo sapiens), sequence (Q9Y463 whole entry, looked up): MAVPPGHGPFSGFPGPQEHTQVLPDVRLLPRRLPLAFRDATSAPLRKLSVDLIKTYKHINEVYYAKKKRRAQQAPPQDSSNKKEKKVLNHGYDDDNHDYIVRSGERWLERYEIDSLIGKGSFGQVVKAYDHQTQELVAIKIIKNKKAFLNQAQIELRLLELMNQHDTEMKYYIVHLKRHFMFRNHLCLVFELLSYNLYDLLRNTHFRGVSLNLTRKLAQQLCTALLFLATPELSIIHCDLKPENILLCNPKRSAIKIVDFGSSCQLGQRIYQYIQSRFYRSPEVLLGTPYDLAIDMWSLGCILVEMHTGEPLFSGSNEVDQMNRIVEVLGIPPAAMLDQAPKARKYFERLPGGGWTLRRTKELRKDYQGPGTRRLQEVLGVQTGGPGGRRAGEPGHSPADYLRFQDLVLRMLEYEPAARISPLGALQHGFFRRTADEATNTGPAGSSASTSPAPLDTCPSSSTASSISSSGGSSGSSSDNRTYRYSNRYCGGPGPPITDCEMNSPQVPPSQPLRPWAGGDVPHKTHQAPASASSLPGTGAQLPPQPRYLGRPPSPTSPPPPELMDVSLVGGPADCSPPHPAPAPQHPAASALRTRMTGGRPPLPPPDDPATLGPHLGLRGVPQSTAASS

[5] = molecular target: Dual specificity tyrosine-phosphorylation-regulated kinase 1B (Homo sapiens) (UniProt Q9Y463); conditions: at 1 µM
[6] = molecular target: T1, Dual specificity tyrosine-phosphorylation-regulated kinase 2 (Homo sapiens) (UniProt Q92630); conditions: at 0.1 µM
T1 sequence (whole entry): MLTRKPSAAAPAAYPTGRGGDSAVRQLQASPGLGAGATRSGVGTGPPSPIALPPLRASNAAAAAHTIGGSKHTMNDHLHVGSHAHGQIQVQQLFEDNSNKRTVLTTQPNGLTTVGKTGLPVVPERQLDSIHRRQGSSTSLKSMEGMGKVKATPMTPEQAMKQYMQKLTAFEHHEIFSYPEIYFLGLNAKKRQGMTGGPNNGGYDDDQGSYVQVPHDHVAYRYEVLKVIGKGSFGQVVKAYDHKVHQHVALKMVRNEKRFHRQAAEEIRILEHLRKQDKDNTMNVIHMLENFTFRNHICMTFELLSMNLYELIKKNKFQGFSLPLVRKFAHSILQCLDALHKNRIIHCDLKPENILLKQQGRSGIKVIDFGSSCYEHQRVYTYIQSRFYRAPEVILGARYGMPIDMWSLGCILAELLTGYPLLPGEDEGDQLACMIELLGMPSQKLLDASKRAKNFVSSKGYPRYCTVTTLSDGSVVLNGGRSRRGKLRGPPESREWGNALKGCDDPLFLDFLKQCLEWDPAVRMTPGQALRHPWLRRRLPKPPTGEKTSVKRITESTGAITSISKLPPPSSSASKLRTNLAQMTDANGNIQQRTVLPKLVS

[7] = molecular target: T1, Dual specificity tyrosine-phosphorylation-regulated kinase 2 (Homo sapiens); conditions: at 1 µM
[8] = molecular target: Glycogen synthase kinase-3 alpha (Homo sapiens) (UniProt P49840); conditions: at 0.1 µM
Glycogen synthase kinase-3 alpha (Homo sapiens), sequence (P49840 2-483 limits assumed): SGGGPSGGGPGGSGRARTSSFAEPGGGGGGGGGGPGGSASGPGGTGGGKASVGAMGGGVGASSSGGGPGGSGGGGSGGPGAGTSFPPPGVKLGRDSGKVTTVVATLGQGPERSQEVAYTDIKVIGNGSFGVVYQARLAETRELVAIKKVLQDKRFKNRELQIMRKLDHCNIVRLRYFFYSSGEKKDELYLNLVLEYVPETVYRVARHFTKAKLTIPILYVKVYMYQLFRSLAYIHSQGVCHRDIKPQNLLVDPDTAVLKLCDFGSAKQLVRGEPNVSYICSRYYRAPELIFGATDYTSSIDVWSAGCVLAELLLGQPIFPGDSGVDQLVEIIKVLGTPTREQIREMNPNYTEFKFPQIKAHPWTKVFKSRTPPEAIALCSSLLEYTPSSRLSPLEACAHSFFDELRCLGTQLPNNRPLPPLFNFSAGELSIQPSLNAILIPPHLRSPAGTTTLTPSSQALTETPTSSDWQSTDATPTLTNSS

[9] = molecular target: Glycogen synthase kinase-3 alpha (Homo sapiens) (UniProt P49840); conditions: at 1 µM
[10] = molecular target: Glycogen synthase kinase-3 beta (Homo sapiens) (UniProt P49841); conditions: at 0.1 µM
Glycogen synthase kinase-3 beta (Homo sapiens), sequence (P49841 whole entry, looked up): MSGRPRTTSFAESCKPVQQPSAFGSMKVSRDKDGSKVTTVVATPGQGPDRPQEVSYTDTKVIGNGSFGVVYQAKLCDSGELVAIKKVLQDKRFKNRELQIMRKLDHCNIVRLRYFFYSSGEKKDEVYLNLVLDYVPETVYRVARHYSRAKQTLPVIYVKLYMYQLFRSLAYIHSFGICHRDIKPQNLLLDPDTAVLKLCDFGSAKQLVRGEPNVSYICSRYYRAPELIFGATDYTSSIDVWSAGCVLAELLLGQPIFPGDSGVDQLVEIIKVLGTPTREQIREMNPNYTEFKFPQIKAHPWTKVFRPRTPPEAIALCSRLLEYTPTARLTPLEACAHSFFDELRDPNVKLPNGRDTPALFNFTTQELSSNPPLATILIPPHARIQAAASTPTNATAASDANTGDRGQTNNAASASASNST

[11] = molecular target: Glycogen synthase kinase-3 beta (Homo sapiens) (UniProt P49841); conditions: at 1 µM
[12] = molecular target: Homeodomain-interacting protein kinase 1 (Homo sapiens) (UniProt Q86Z02); conditions: at 0.1 µM
Homeodomain-interacting protein kinase 1 (Homo sapiens), sequence (Q86Z02 whole entry, looked up): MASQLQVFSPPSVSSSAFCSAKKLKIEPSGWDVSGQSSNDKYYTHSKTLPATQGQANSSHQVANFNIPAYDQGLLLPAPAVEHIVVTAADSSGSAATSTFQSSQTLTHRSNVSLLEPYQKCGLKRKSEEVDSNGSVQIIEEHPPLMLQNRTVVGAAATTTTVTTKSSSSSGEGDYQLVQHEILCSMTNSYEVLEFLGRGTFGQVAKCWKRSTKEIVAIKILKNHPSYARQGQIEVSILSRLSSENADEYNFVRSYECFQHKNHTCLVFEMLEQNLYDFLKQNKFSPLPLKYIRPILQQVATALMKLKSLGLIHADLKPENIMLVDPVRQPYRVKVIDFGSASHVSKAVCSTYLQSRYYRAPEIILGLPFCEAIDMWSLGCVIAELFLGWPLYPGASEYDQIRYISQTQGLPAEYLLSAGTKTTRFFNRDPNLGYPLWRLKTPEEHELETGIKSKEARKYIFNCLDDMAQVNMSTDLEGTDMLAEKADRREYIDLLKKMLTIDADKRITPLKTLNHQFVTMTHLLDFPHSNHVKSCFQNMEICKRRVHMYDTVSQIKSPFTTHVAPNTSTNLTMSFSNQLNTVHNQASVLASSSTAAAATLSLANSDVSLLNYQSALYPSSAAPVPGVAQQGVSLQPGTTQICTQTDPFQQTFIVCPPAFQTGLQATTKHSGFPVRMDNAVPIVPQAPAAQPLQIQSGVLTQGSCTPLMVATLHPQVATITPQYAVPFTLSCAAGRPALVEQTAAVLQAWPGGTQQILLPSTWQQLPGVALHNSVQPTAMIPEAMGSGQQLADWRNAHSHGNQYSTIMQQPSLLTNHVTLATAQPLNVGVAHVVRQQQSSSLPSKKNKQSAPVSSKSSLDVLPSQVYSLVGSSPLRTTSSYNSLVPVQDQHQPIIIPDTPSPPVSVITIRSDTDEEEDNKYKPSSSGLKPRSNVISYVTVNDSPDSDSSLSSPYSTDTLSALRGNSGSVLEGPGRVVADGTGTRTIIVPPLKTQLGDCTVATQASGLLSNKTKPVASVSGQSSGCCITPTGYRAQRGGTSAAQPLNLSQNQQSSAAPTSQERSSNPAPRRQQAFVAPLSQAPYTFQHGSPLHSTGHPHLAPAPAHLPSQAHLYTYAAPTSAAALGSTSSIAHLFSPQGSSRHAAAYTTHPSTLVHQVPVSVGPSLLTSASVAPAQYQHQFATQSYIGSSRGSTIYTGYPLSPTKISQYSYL

[13] = molecular target: Homeodomain-interacting protein kinase 1 (Homo sapiens) (UniProt Q86Z02); conditions: at 1 µM
[14] = molecular target: T2, Homeodomain-interacting protein kinase 4 (Homo sapiens) (UniProt Q8NE63); conditions: at 0.1 µM
T2 sequence (whole entry): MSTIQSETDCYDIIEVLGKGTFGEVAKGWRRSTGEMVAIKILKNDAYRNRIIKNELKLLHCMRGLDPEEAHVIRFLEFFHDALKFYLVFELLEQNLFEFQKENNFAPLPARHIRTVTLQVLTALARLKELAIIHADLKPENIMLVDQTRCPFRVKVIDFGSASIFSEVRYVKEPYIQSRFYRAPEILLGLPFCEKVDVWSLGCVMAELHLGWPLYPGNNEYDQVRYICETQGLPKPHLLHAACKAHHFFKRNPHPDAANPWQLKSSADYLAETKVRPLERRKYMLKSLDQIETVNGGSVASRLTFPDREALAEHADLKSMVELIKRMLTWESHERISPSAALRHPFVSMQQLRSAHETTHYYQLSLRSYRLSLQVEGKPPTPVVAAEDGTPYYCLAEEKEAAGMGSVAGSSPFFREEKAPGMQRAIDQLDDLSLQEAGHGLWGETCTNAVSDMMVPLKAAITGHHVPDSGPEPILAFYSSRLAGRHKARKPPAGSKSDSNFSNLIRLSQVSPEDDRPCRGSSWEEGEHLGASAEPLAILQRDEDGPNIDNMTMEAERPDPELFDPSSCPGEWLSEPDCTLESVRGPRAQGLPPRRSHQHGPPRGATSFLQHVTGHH

[15] = molecular target: T2, Homeodomain-interacting protein kinase 4 (Homo sapiens); conditions: at 1 µM
[16] = molecular target: Mitogen-activated protein kinase 9 (Homo sapiens) (UniProt P45984); conditions: at 0.1 µM
Mitogen-activated protein kinase 9 (Homo sapiens), sequence (P45984 whole entry, looked up): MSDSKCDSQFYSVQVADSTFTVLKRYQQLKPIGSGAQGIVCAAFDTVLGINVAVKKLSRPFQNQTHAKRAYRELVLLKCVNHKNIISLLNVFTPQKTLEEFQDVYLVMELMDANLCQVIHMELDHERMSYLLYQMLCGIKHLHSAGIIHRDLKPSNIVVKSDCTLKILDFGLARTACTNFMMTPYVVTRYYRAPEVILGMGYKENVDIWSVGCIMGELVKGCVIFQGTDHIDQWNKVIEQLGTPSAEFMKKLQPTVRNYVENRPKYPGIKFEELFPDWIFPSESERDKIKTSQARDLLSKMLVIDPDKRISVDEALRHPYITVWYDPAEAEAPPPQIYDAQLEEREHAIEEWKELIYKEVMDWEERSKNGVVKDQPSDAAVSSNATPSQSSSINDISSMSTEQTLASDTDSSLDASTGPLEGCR

[17] = molecular target: Mitogen-activated protein kinase 9 (Homo sapiens) (UniProt P45984); conditions: at 1 µM
[18] = molecular target: Mitogen-activated protein kinase 1 (Homo sapiens) (UniProt P28482); conditions: at 0.1 µM
Mitogen-activated protein kinase 1 (Homo sapiens), sequence (P28482 whole entry): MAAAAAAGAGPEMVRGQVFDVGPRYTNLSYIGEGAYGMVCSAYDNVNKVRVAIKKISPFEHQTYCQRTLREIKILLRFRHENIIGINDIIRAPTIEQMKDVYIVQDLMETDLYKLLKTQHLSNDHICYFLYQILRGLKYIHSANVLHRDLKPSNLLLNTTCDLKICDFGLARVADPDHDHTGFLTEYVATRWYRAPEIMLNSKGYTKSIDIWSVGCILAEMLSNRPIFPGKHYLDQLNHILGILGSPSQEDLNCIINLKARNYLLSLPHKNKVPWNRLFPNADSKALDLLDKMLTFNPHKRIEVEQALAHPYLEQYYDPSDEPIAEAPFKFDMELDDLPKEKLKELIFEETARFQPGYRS

[19] = molecular target: Mitogen-activated protein kinase 1 (Homo sapiens) (UniProt P28482); conditions: at 1 µM
[20] = molecular target: Mitogen-activated protein kinase 3 (Homo sapiens) (UniProt P27361); conditions: at 0.1 µM;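 note: each value is a mean inhibition figure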
Mitogen-activated protein kinase 3 (Homo sapiens), sequence (P27361 whole entry): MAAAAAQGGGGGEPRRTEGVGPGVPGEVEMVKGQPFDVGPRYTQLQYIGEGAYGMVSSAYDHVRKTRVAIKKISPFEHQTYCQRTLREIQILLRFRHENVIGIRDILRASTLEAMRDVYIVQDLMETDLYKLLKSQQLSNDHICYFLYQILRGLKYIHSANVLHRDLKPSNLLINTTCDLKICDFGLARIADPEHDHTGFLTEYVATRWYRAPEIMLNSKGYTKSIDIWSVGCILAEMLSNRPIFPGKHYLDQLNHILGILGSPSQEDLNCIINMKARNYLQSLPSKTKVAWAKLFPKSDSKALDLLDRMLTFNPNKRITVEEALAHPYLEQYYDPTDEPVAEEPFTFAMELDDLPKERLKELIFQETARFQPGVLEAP

Dual specificity protein kinase CLK3 (Homo sapiens), sequence (P49761 whole entry, looked up): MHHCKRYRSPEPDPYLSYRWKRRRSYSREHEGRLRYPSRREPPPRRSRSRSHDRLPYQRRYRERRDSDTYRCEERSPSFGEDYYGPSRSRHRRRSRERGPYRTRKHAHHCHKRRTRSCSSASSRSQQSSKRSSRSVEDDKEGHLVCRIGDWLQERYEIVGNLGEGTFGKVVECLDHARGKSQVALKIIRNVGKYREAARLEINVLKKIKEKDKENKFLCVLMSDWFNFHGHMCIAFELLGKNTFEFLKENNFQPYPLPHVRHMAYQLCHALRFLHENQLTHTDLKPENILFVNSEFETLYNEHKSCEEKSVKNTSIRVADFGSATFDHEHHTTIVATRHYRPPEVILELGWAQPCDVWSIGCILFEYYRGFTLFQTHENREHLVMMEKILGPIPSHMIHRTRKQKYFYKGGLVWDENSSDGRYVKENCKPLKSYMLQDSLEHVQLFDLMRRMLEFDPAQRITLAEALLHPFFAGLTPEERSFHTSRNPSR

SMILES	inhibition [1]	inhibition [2]	inhibition [3]	inhibition [4]	inhibition [5]	inhibition [6]	inhibition [7]	inhibition [8]	inhibition [9]	inhibition [10]	inhibition [11]	inhibition [12]	inhibition [13]	inhibition [14]	inhibition [15]	inhibition [16]	inhibition [17]	inhibition [18]	inhibition [19]	inhibition [20]
CS(=O)(=O)CCNCc1ccc(-c2ccc3ncnc(Nc4ccc(OCc5ccccc5)c(C(F)(F)F)c4)c3c2)o1	0.19%	2.36%	4.91%	-2.07%	-0.6%	3.17%	0.91%	3.36%	3.82%	3.13%	3.51%	-3.76%	-0.23%	-0.74%	-1.78%	2.51%	0.92%	4.58%	5.24%	3.56%
O=C(O[C@H]1CN[C@H](C#Cc2cc3ncnc(Nc4ccc(Cc5ccccc5)cc4)c3s2)C1)N1CCOCC1	0.23%	1.9%	-0.14%	1.3%	2.47%	2.26%	0.33%	2.45%	3.62%	0.78%	2.73%	-2.13%	0.97%	0.04%	-1.93%	-0.66%	-0.45%	3.25%	3.25%	2.66%
COc1ccc(-c2cc3c(N)ncnc3o2)cc1	11.4%	4.26%	22.7%	5.2%	12%	0.06%	18.5%	5.87%	7.92%	5.53%	8%	0%	5.4%	2.36%	16.5%	-0.62%	-0.18%	1%	0.69%	-1.53%
CCn1c(-c2nonc2N)nc2cnc(Oc3cccc(NC(=O)c4ccc(N(C)C)cc4)c3)cc21	0.75%	0.93%	5.38%	-0.45%	4.48%	1%	2.79%	8.94%	46.6%	6.2%	41%	-2.28%	1.69%	-1.11%	3.8%	2.94%	3.41%	1.18%	3.77%	1.53%
c1ccc(-c2nc3n(c2-c2ccc4c(c2)OCO4)CCC3)nc1	1.02%	1.52%	6.32%	1.24%	5.19%	1.61%	1.95%	1.93%	5.52%	2.03%	6.89%	0.04%	0.44%	-0.4%	-0.33%	1.36%	1.96%	-0.55%	0.62%	0.29%
CCCN1CCC(c2ccc(Nc3nc(Nc4cc(F)ccc4C(N)=O)c4cc[nH]c4n3)c(OC)c2)CC1	22%	63.1%	81.9%	65.2%	81.9%	10.3%	49%	6.12%	8.5%	4.67%	9.55%	49.2%	81.5%	59.6%	84.6%	68%	83.8%	9.4%	30.2%	4.94%
COc1cc2ncn(-c3cc(OCc4ccccc4C(F)(F)F)c(C(=O)N(C)C)s3)c2cc1OC	0.45%	0.01%	0.74%	0.5%	0.22%	-0.27%	2.19%	0.04%	1.19%	0.03%	1.99%	-1.93%	-0.02%	-0.52%	2.66%	1.07%	2.1%	-1.73%	0.92%	-0.18%
CCc1nn2ncccc2c1-c1ccnc(NC2CC2)n1	0.97%	1.95%	4.71%	1.01%	5.27%	1.81%	10.9%	6.96%	9.03%	6.18%	7.53%	-1.75%	9.32%	2.35%	20.9%	2.47%	5.7%	1.85%	3.78%	-0.55%
CCN(CC)S(=O)(=O)c1ccc(OC)c(Nc2ncc(-c3ccccc3)o2)c1	8.6%	1.08%	10.9%	1.93%	14.7%	1.64%	6.15%	0.34%	2.7%	0.79%	3.89%	1.49%	10.2%	2.17%	17.8%	2.31%	1.02%	-1.7%	-0.08%	1.68%
Cc1ccc(O)cc1Nc1ccnc2cc(-c3ccccn3)ccc12	2.88%	2.56%	4.96%	0.53%	1.85%	3.35%	5.79%	2.73%	6.51%	1.23%	5.65%	1.24%	5.57%	1.19%	0.77%	2.32%	11.5%	-0.57%	4.7%	1.59%
Clc1ccc(-c2nn3ncccc3c2-c2ccnc(Nc3ccccc3)n2)cc1	2.2%	2.68%	5.74%	1.65%	3.34%	1.34%	0.66%	1.79%	12.2%	2.61%	26.2%	1.35%	3.25%	0.5%	2.83%	16.6%	73.4%	-0.11%	1.18%	-0.01%
